From PubChem
This is a sample that favours compounds with a hit; in the whole collection about 2.4% have one here.
D2 ag-1: agonists of human D2 dopamine receptor (beta-arrestin). activation, % (concentration not given with the values). DiscoveRx PathHunter D2 beta-arrestin, luminescence, 90 min; 100% = 57 uM dopamine signal. P14416. actives 0.084% (n = 360,000). AID 624465; in the data active = activation above about 40%; inconclusive = between about 15% and that limit
Target sequence (P14416 whole entry, looked up): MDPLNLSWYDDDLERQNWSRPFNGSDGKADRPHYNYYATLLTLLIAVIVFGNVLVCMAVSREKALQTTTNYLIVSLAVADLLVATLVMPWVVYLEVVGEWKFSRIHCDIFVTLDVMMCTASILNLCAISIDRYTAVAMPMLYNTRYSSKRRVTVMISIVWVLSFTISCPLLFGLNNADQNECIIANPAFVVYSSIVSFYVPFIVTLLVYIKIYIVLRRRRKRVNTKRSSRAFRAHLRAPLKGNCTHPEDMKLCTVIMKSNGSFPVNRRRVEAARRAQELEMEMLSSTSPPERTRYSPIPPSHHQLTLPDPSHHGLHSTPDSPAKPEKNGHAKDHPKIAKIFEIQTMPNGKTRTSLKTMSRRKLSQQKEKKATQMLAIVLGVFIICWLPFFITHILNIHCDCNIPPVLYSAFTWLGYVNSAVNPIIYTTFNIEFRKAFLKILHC
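Agonist mode: compounds alone added to overnight-plated D2 PathHunter cells for 90 min at 37 C, with 57 uM final dopamine (EC100) defining full response. Beta-arrestin recruitment detected by chemiluminescent reagent, read after 1 h at ambient temperature.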
D2 ag-2: agonists of human D2 dopamine receptor. activation, % at 2 µM. HEK293 T-REx D2 cells, calcium flux agonist mode. P14416. actives 0.53% (n = 340,000). AID 485358;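 active = activation over 3 SD above normal in the single-dose calcium agonist read, cut at about 30% in these data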
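Tetracycline-induced HEK293 Trex cells with D2 receptor force-coupled to calcium signaling, plated overnight at 30 C and loaded with no-wash calcium dye. Calcium flux read kinetically for 180 s after compound addition; responses flag agonists.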
D2 antagonist: D2 dopamine receptor (human) antagonism; P14416; HEK293 TREx D2 cells, calcium flux, dopamine EC80; inhibition, % at 10 µM; actives 2% (n = 340,000); AID 485344; in the data active = inhibition above about 30%; inactive = below that, where a call was filed
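Calcium mobilization kinetics were recorded at 1 s intervals in tetracycline-induced HEK293 T-REx D2 cells, first for 180 s after compound addition and then 180 s after EC80 dopamine.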
D2 PAM-1: D2 dopamine receptor (human) potentiation | P14416 | HEK293 T-REx D2, calcium flux, EC20 dopamine potentiation | potentiation, % at 10 µM | actives 0.34% (n = 340,000) | AID 485347;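 active = potentiation over 3 SD above the plate norm, cut at about 30% in these data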
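Tetracycline-induced Hek293 Trex D2 cells, force-coupled to calcium, loaded with no-wash calcium dye. Compound added with 180 s kinetic read for agonism, then EC20 dopamine and a further 180 s read for potentiation.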
D2 PAM-2: positive allosteric modulators of human D2 dopamine receptor; DiscoveRx D2 beta-arrestin cells, luminescence, 90 min; 100% = 57 uM dopamine signal; potentiation, % (no concentration beside the values); actives 0.23% (n = 360,000); AID 624464; in the data active = potentiation above about 50%; inconclusive = mostly about 30% to 49%
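PathHunter D2 cells, attached overnight at 37 deg C, received compound in DMSO plus dopamine at EC20 (50 nM final) for 90 min at 37 deg C. Beta-arrestin recruitment was read as luminescence after 1 h with detection reagent at ambient temperature.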
Each line names hits and unclear results; the compound was inactive in the other large screens.

C=CCn1c(C)nnc1SCC(=O)Nc1ccccc1C(=O)NC1CC1	none
O=C(Nc1nc(-c2ccccc2)cs1)c1ccco1	none
O=C(Nc1ccc2nc3n(c(=O)c2c1)CCCCC3)c1ccccc1[N+](=O)[O-]	D2 antagonist 30.2
Cn1c(=O)c2[nH]c(-c3ccccc3)c(O)c2n(C)c1=O	D2 ag-1 inconclusive, D2 PAM-2 108
Cc1cc(C)n2nc(SCc3nnc(-c4ccccc4Br)o3)nc2n1	D2 PAM-1 44
CCOC(=O)C1=C(C)NC(=S)N(C(C)=O)C1c1ccccc1 (stereo not drawn)	D2 antagonist 32
CN(C(=O)N1CCN(c2ccccn2)CC1)c1ccccc1	D2 antagonist 39
CCOc1ccc(NC(=O)CSc2nc(-c3ccccc3)c3cc(OCC)ccc3n2)cc1	none (no result: D2 ag-1, D2 ag-2, D2 antagonist, D2 PAM-2)
O=C(COC(=O)/C=C/c1cccc(F)c1)Nc1ccccc1	none
COc1cc(/C=N\NC(=O)c2ccc(C)nc2)ccc1OC(=O)c1ccc2c(c1)OCO2	none (no result: D2 PAM-1)
Cc1noc(C)c1COc1ccc(C(=O)OC(C)C(=O)Nc2ccc(N3CCOCC3)cc2)cc1 (stereo not drawn)	D2 antagonist 44.7
COc1cc2nc(CN3CCN(S(=O)(=O)c4ccc(C)c(C)c4)CC3)[nH]c(=O)c2cc1OC	D2 PAM-1 32.3
Cc1sc(NC(=S)NC(=O)c2ccco2)c(C(N)=O)c1C	none
Nc1nc(-c2ccccc2)c(-c2ccccc2)n1N	none
O=S1(=O)NC(=NCc2ccccc2)c2ccccc21	D2 antagonist 30.5
CCOc1ccccc1N1CCN(CC(O)COC2CCCc3ccccc32)CC1 (stereo not drawn)	D2 antagonist 78
O=C(CSC1=NCCN1)Nc1cccc([N+](=O)[O-])c1	D2 antagonist 49
Cc1ccc(-n2nnnc2CNC(=O)c2ccc(F)cc2)cc1C	none (no result: D2 ag-1, D2 antagonist, D2 PAM-2)
COCCCNC(=O)c1oc2c(c1C)-c1nn(Cc3ccccc3Cl)cc1CC2	none (no result: D2 ag-1, D2 antagonist, D2 PAM-2)
Cc1cccc(NC(=O)CCNC(=O)c2ccccc2)c1	D2 antagonist 35
NC(=O)CCCCC(=O)OCCCc1cccs1	D2 PAM-1 31
c1ccc2c(c1)nc1n2CC2CON(C3CCCCC3)C12 (stereo not drawn)	D2 antagonist 37.0
Cc1ccc2nc(NCCC(=O)O)nc(-c3ccccc3)c2c1	D2 PAM-1 31
COCCCNC(=O)CSc1nc2nc(C)c(Cc3ccccc3Cl)c(C)n2n1	none (no result: D2 ag-1, D2 antagonist, D2 PAM-2)
COc1ccc(-c2nc(CN3CCC(c4ccccc4)CC3)c(C)o2)cc1OC	D2 antagonist 44
CCCC(=O)Oc1ccc2c(C)cc(=O)oc2c1	none
COc1ccc([N+](=O)[O-])cc1NCc1cccnc1	none
C/C(=N\NC(=O)c1c(C)nc2ccccn12)c1ccccc1F	D2 antagonist 31
CCN1CCOC(=O)C1CC(=O)Nc1cc(Cl)ccc1OC (stereo not drawn)	none (no result: D2 ag-1, D2 antagonist, D2 PAM-2)
O=C(O)c1cc2cc(S(=O)(=O)O)ccc2cc1O	none (no result: D2 ag-2, D2 antagonist, D2 PAM-1)
Cc1ccccc1-c1nc2scc(CCNC(=O)c3ccco3)n2n1	none (no result: D2 ag-1, D2 antagonist, D2 PAM-2)
COc1ccc(N2C(=O)C(CC(=O)Nc3ccccc3)N(Cc3ccc4c(c3)OCO4)C2=O)cc1 (stereo not drawn)	D2 antagonist 43.0
CCOc1ccc(OCC(=O)NCCS(=O)(=O)N2CCN(c3ccccc3F)CC2)cc1	none (no result: D2 ag-1, D2 antagonist, D2 PAM-2)
COc1cc(OC)cc(-n2c(=O)c3sccc3n(Cc3ccc(F)cc3)c2=O)c1	none (no result: D2 ag-1, D2 antagonist, D2 PAM-2)
O=C(c1ccc2c(c1)OCCO2)N(Cc1cccnc1)c1nc2c(F)cccc2s1	none (no result: D2 ag-1, D2 antagonist, D2 PAM-2)
CCN(CCCn1c(=S)[nH]c2ncccc2c1=O)c1ccccc1	none
CC1(C)CC(n2c(NCCO)nc3c(c2=O)C2(CCCC2)Cc2ccccc2-3)CCO1 (stereo not drawn)	D2 PAM-1 34
